Values joined by “and” are separate entries in the source; they are usually repeats but may differ in a detail not shown here. Equal values may be shown once. Where a name gives a salt, the structure may show the parent alone.
Tests used:
Assay in all cases: cell viability relative to vehicle control; higher = less cytotoxic
Settings in all cases: 10 µM
K562 = test system: K562
Summary of the method: (§1)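 After removal of identity-inconsistent compounds, the Selleck bioactive, kinase and epigenetic probe libraries were screened on CRISPR-edited mutant clones and isogenic wild-type clones of four leukaemia lines. Plates were 384-well, each well holding 2000 cells in 50 µL medium and receiving a single 10 µM acoustically dispensed dose. CellTiter-Glo luminescence was read 48 h later, after the supernatant was taken off. Genedata Screener was used to express viability as percent of the on-plate vehicle control.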

MARIMO = test system: MARIMO
Summary of the method: as §1

MOLM14 = test system: MOLM14
Summary of the method: as §1

OCI-AML2 = test system: OCI-AML2
Summary of the method: as §1

| Structure (SMILES) | cell viability (K562; SRSF2 genotype: SRSF2 P95H/wt) | cell viability (K562; SRSF2 genotype: SRSF2 wt/wt) | cell viability (MARIMO; SRSF2 genotype: SRSF2 P95H/wt) | cell viability (MARIMO; SRSF2 genotype: SRSF2 wt/wt) | cell viability (MOLM14; SRSF2 genotype: SRSF2 P95H/wt) | cell viability (MOLM14; SRSF2 genotype: SRSF2 wt/wt) | cell viability (OCI-AML2; SRSF2 genotype: P95H/wt) | cell viability (OCI-AML2; SRSF2 genotype: wt/wt) |
| --- | --- | --- | --- | --- | --- | --- | --- | --- |
| COc1cc2c(cc1OC)[C@H]1[C@@H](C)c3ccc(OC)c(OC)c3CN1CC2 [Corydaline] | 84.4% and 88.8% | 86.6% | 83.2% | 82% | 89.4% | 90.9% | 73.8% | 79.1% |
| CC1(C)CC[C@]2(C(=O)O)CC[C@]3(C)C(=CC[C@@H]4[C@@]5(C)C[C@@H](O)[C@H](O)C(C)(C)[C@@H]5CC[C@]43C)[C@@H]2C1 [Maslinic acid] | 84.2% and 80.1% | 84.5% | 91.3% | 108% | 90.7% | 86.9% | 77% | 82.2% |
| CC1=C[C@H]2[C@@H](CC1)[C@H](C)CC[C@H]2[C@@H](C)C(=O)O [Dihydroartemisinic acid] | 99.8% and 91.7% | 99.6% | 101% | 104% | 94.6% | 101% | 98.5% | 109% |
| CNC(=O)c1cc(Oc2ccc(NC(=O)Nc3ccc(Cl)c(C(F)(F)F)c3)cc2)ccn1 [Sorafenib Tosylate] | 7.11% and 11.7% | 11.8% | 35.8% | 29.3% | 9.9% | 11.5% | 9.8% | 11.3% |
| CN(NC(=O)CC(=O)NN(C)C(=S)c1ccccc1)C(=S)c1ccccc1 [Elesclomol (STA-4783)] | 28.9% and 15.4% | 51.2% | 11.8% | 21.5% | 0.35% | 0.25% | 2.86% | 12.4% |
| COc1cc2nc(N3CCN(C(=O)C4COc5ccccc5O4)CC3)nc(N)c2cc1OC (stereo not given) [Doxazosin mesylate] | 94.7% and 100% | 95.9% | 105% | 101% | 92.2% | 105% | 92.7% | 96.5% |
| O=C(O)C1=CO[C@@H](O[C@@H]2O[C@H](CO)[C@@H](O)[C@H](O)[C@H]2O)[C@@H]2C(CO)=CC[C@H]12 [Geniposidic acid] | 105% and 91.2% | 93.8% | 89.8% | 105% | 92.5% | 91.6% | 90.8% | 107% |
| Cc1ccc(CN(CC(O)COc2cccc3[nH]ccc23)C(C)(C)C)cc1 (stereo not given) | 71% and 71.5% | 66.8% | 67% | 76.8% | 68% | 74% | 83.4% | 86.2% |
| COc1cc(NS(=O)(=O)c2ccc(N)cc2)nc(OC)n1 [SulfadiMethoxine sodium] | 106% and 100% | 111% | 100% | 105% | 106% | 107% | 102% | 118% |
| O=C(Nc1ccc(Oc2ccc(Cl)cc2)c(Cl)c1)c1cc(I)cc(I)c1O [Rafoxanide] | 85.2% and 95.8% | 97.9% | 101% | 111% | 80.4% | 108% | 105% | 101% |
| CCCS(=O)(=O)Nc1ccc(F)c(C(=O)c2c[nH]c3ncc(-c4ccc(Cl)cc4)cc23)c1F [Vemurafenib (PLX4032, RG7204)] | 92.8% and 102% | 94.8% | 92.6% | 106% | 102% | 108% | 111% | 105% |
| CC(C)(Oc1ccc(C2CC2(Cl)Cl)cc1)C(=O)O (stereo not given) [Ciprofibrate] | 101% and 96.8% | 97.7% | 89.6% | 106% | 98% | 99.4% | 94.3% | 110% |
| C[C@H]1CN(C[C@H](Cc2ccccc2)C(=O)NCC(=O)O)CC[C@@]1(C)c1cccc(O)c1 [Alvimopan dihydrate] | 110% and 102% | 101% | 98.5% | 112% | 102% | 103% | 94.9% | 99.2% |
| COc1cc2ncnc(Nc3cccc(Cl)c3F)c2cc1OC(=O)N1CCN(C)C[C@H]1C | 84.8% and 93.4% | 101% | 104% | 106% | 77.9% | 87.3% | 89.8% | 75.7% |
| CC[C@@H]1/C=C(\C)C[C@H](C)C[C@H](OC)[C@H]2O[C@@](O)(C(=O)C(=O)N3CCCC[C@H]3C(=O)O[C@H](/C(C)=C/[C@@H]3CC[C@@H](O)[C@H](OC)C3)[C@H](C)[C@@H](O)CC1=O)[C@H](C)C[C@@H]2OC [Ascomycin (FK520)] | 75.8% and 83% | 83.6% | 86.6% | 96.8% | 89.1% | 89.1% | 95.8% | 93.5% |
| Cc1onc(-c2c(Cl)cccc2Cl)c1C(=O)N[C@@H]1C(=O)N2[C@@H]1SC(C)(C)[C@@H]2C(=O)O [Dicloxacillin Sodium] | 99.5% and 95% | 101% | 101% | 103% | 98.7% | 98.3% | 93% | 109% |
| CO/N=C(\C(=O)N[C@@H]1C(=O)N2C(C(=O)OC(C)OC(C)=O)=C(COC(N)=O)CS[C@H]12)c1ccco1 (stereo not given in full) [Cefuroxime axetil] | 103% and 102% | 96.2% | 99.6% | 104% | 101% | 107% | 111% | 105% |
| CN1CCC(COc2cnc(-c3cccc(Cn4nc(-c5cccc(C#N)c5)ccc4=O)c3)nc2)CC1 | 30.9% and 26.1% | 30.5% | 61.7% | 63.6% | 55.6% | 47.5% | 49.2% | 52.8% |
| Cc1onc(-c2ccccc2Cl)c1C(=O)N[C@@H]1C(=O)N2[C@@H]1SC(C)(C)[C@@H]2C(=O)O [Cloxacillin sodium] | 102% and 109% | 97.6% | 102% | 106% | 102% | 106% | 105% | 108% |
| NNC(=O)c1ccncc1.Nc1ccc(C(=O)O)c(O)c1 [pasiniazid] | 109% and 113% | 114% | 106% | 106% | 101% | 108% | 119% | 93.9% |
